From PubChem BioAssay
SENP8 block-1 – inhibitors of human SENP8 protease; AID 602440; 0.64% of 360,000 active; recombinant SENP8, Nedd8 substrate fluorescence; inhibition, % at 20 µM; in the data active = inhibition mostly above about 40%, no sharp cut-off; inactive = mostly below about 27%
Target sequence (Q96LD8 whole entry, looked up): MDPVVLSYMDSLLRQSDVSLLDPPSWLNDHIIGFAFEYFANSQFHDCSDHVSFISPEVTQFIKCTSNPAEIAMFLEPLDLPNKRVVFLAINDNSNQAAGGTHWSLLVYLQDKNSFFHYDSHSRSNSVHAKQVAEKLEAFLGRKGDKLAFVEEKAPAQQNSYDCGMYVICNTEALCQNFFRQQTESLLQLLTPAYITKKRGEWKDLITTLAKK
SENP7 inh – inhibitors of human SENP7 protease; Q9BQF6; recombinant SENP7, Z-RLRGG-aminoluciferin luminescence, 40 min; inhibition, % at 5 µM; 1.5% of 330,000 active; AID 434973;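 active = inhibition above about 50% at the single test dose, limit read from the data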
Target sequence (Q9BQF6 706-1050 limits assumed): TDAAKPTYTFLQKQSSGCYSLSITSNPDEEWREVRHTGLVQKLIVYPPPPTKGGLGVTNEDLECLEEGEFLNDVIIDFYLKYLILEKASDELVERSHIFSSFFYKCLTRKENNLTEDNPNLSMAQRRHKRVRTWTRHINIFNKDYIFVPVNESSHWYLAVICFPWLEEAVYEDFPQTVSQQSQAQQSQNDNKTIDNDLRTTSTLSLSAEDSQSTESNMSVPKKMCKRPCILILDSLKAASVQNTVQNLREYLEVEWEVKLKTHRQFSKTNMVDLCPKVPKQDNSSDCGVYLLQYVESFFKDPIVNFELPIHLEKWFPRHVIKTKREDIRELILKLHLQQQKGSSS
SENP8 block-2 – SENP8 protease inhibition; 1.2% of 330,000 active; AID 2540; inhibition, % at 10 µM; Q96LD8; purified SENP8, Z-RLRGG-aminoluciferin cleavage, luminescence; in the data active = inhibition above about 50%
SENP6 inh – inhibitors of human SENP6 protease | Recombinant SENP6 catalytic domain, aminoluciferin luminescence | inhibition, % at 10 µM | 1.8% of 330,000 active | AID 2599;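 active = inhibition above about 50% at the single tested dose, limit read from the data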
AHR activator – activators of human aryl hydrocarbon receptor; P35869; AHR-responsive luciferase reporter cells, luminescence; activation, % at 5 µM; 2.5% of 320,000 active; in the data active = activation above about 47%
EBI2 block – antagonists of human EBI2 receptor; P32249; EBI2 beta-arrestin recruitment, luminescence, 7a,25-OHC stimulated; inhibition, % at 5 µM; AID 651636; 0.81% of 360,000 active; in the data active = inhibition above about 38%;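 also: enzyme fragment complementation signal reports receptor beta-arrestin coupling in cells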
AHR act confirm – confirmation of human aryl hydrocarbon receptor activators; shares compounds with AHR activator; human cells, AHR-responsive luciferase reporter, luminescence; activation, % at 9 µM; 87% of 2,300 active; AID 2845; in the data active = activation above about 49%;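 also: HepG2 hepatoma cells carrying a DRE-driven firefly luciferase reporter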
PXR act counter – PXR activation, counter-screen for AHR activators; shares compounds with AHR activator; cell-based PXR reporter, luciferase luminescence; activation, % at 11.6 µM; 88% of 2,300 active; in the data active = activation above about 11%;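 also: human hepatoma DPX-2 cells expressing full-length human PXR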
Hits are given with their value; n = inactive; x = no result shown. Most compounds without a hit are left out; they make up all but 5% or so of the library.

SMILES | SENP8 block-1 | SENP7 inh | SENP8 block-2 | SENP6 inh | AHR activator | EBI2 block | AHR act confirm | PXR act counter
N#C/C(=C/c1ccc(Sc2nc3ccccc3[nH]2)o1)c1cccc(Br)c1 | n | n | n | n | 82.6 | n | n | 83.7
c1ccc(-c2ccc3c(c2)c2c4n3CCN=C4CCC2)cc1 | n | n | n | n | 92.6 | n | 83.6 | 11.3
Cn1cc(C(=O)N/N=C/C(Br)=C/c2ccccc2)ccc1=O | n | n | n | n | 116 | n | 143 | 11
CN(C)/C=C/C(=O)c1ncc(C(F)(F)F)cc1Cl | n | n | n | n | n | n | x | x
O=C(Nc1ccc(Br)cc1)c1cccc(S(=O)(=O)Nc2cnc3ccccc3c2)c1 | n | n | n | n | 83 | n | 75 | 12
O=C(O)c1ccccc1SC1CC(=O)N(c2ccc3c(c2)OCO3)C1=O (stereo unspecified) | n | n | n | n | n | n | x | x
CN(C(=O)c1nn(C)c2c1CSc1ccccc1-2)c1ccc(F)cc1 | n | n | n | n | 105.4 | n | 47.5 | 64.2
O=C1COCC(=O)N1CCc1c[nH]c2ccccc12 | n | n | n | n | 83.2 | n | 108.2 | 12.0
CC(=O)c1c(C)nc(-c2ccc(Cl)cc2)nc1N | n | n | n | n | 92 | n | 130 | 33
COc1ccc(OC)c2sc(N3CCc4ccccc4C3)nc12 | n | n | n | n | n | n | x | x
N#C/C(=C/c1ccc(-c2cc(C(=O)O)cc(C(=O)O)c2)o1)c1nc2ccccc2s1 | x | n | n | n | n | x | x | x
CC(C)c1ccc2nc(NC(=O)C3CC3)sc2c1 | n | n | n | n | 89 | n | 79 | 39
COc1ccccc1-c1cc(-c2cc(Cl)ccc2O)n[nH]1 | n | n | n | n | n | n | x | x
O=C(CSc1nnc(-c2ccccn2)o1)Nc1ccccc1F | n | n | n | n | n | n | x | x
CCn1nc(NC(=O)C(C)(C)C)c2cc3cccc(C)c3nc21 | n | n | n | n | 85 | n | 89 | 139
O=C1C(Cl)=C(O)C2(Cl)C(Cl)=C(Cl)C12Cl (stereo unspecified) | n | x | x | x | x | n | x | x
CC1CCN(c2ccc(NC(=S)NC(=O)c3ccc(-c4cccc([N+](=O)[O-])c4)o3)cc2)CC1 | n | n | n | n | 82 | n | n | 15
O=C(Nc1cccc(C(=O)Nc2ccc(Br)cc2)c1)c1ccccc1 | n | n | n | n | 89 | n | n | 22
CCN1C(=O)/C(=C\c2nc3ccccc3c(=O)n2CC)c2ccccc21 | n | n | n | n | n | n | x | x
O=C(CO/N=C/c1ccc2c(c1)OCO2)Nc1cccc(Br)c1 | n | n | n | n | n | n | x | x
O=c1c2ccccc2nc2c3ccccc3c(NCc3ccccn3)nn12 | n | n | n | n | 119 | n | 113 | 128
CCOC(=O)N1CCC(NC(=O)CC2C(=O)NCCN2Cc2ccccc2F)CC1 (stereo unspecified) | n | n | n | n | n | n | x | x
Clc1ccc(/C(Cc2nc3ccccc3[nH]2)=N\Nc2ccccc2)cc1 | n | n | n | n | 90.6 | n | n | 48.8
Cc1nc(NC(=O)c2ccccc2)sc1-c1csc(Nc2cccc(F)c2)n1 | x | n | n | n | n | x | x | x
CN(CC(=O)Nc1ccccc1Br)C(=O)c1ccc2c(=O)n3c(nc2c1)CCC3 | n | n | n | n | n | n | x | x
SMILES | SENP8 block-1 | SENP7 inh | SENP8 block-2 | SENP6 inh | AHR activator | EBI2 block | AHR act confirm | PXR act counter
COc1ccccc1NC(=O)CCCCCN1C(=O)c2cccc3cccc(c23)C1=O | n | n | n | n | 85 | n | n | 56
COc1ccc(C(=O)C[n+]2cccc3cc(OC)ccc32)cc1 | n | n | n | n | n | n | x | x
CSCc1ccc(C(=O)N2CCC(N3CCC(C(=O)NC(C)C)CC3)CC2)o1 | n | n | n | n | n | n | x | x
Cn1c(SCC(=O)N/N=C/C=C/c2ccccc2[N+](=O)[O-])nc2ccccc21 | n | n | n | n | 117 | n | 56 | 75
CCNC(=S)Nc1cccc(NC(=O)c2ccccc2O)c1 | n | n | n | n | 86 | n | 124 | 14
COc1ccc(Nc2nc(C)cc(C)c2C#N)cc1OC | n | n | n | n | 113.5 | n | 58.8 | 20.0
O=C(Nc1nnc(-c2cccs2)s1)C1CC1 | n | n | n | n | n | n | x | x
O=C(CC1C(=O)Nc2ccccc2N1CC(=O)N1CCCC1)Nc1ccc(Br)cc1 (stereo unspecified) | n | n | n | n | 92 | n | 100 | 37
CC(=O)n1c2ccccc2c2nc3ccccc3nc21 | n | n | n | n | n | n | x | x
COCC(=O)N1CCc2ccc(NC(=O)c3ccc(C(F)(F)F)cc3)cc2C1 | n | x | x | x | 103 | n | 73 | x
Cc1ccc(NCC(=O)Nc2c(C)n(C)n(-c3ccccc3)c2=O)cc1S(=O)(=O)N(C)C | n | n | n | n | n | n | x | x
Cc1cccc(Nc2nc(C)cc(C)c2C#N)c1 | n | n | n | n | n | n | x | x
CCOC(=O)c1csc(NNC=O)n1 | n | n | n | n | n | n | x | x
O=[N+]([O-])c1ccc(CSC2=NCCS2)cc1 | n | n | n | n | n | n | x | x
COc1cc(OC)cc(-c2nnc(SCC(=O)N3CCCCC3)o2)c1 | n | n | n | n | 83 | n | n | 72
Nc1nc2ccc(C(=O)Nc3ccccc3)cc2s1 | n | n | n | n | 100 | n | 137 | 48
COC(=O)[C@@]12C[C@@H](CC(=O)NCC34CC5CC(CC(C5)C3)C4)C(=O)N(Cc3ccccc3)C1=CCC(C)(C)C2 | n | x | x | x | x | n | x | x
O=C(CCl)N1c2ccccc2Oc2ccc3ccccc3c21 | n | x | x | x | x | n | x | x
OC1CN=C2CCCc3c2n(c2ccc(Cl)cc32)C1 (stereo unspecified) | n | n | n | n | n | n | x | x
CCOc1ccc(NC(=O)CN(C)C(=O)Cc2ccc3c(c2)OCCO3)cc1OCC | n | x | x | x | x | n | x | x
Cc1ccccc1-c1nc(CS(=O)(=O)CC(=O)NCCCN2CCN(C)CC2)c(C)o1 | n | n | n | n | n | n | x | x
Cc1cccc(NC(=O)c2cnc3sccn3c2=O)n1 | n | n | n | n | 168 | n | 135 | 14
CCOc1cc(CNc2ccccc2)cc(Br)c1OCC(=O)NC(C)(C)C | n | n | n | n | n | n | x | x
CCC(C)C(=O)Nc1nc(C)c(-c2csc(Nc3cc(Cl)ccc3OC)n2)s1 (stereo unspecified) | n | n | n | n | 85 | n | 56 | 30
N#Cc1c(N)nc(N)nc1Nc1ccc(Br)cc1 | n | n | n | 59.9 | 83.2 | n | 72.2 | 17.4
O=C(c1ccccn1)N1N=C2/C(=C/c3ccccc3)CCCC2C1c1ccccc1 (stereo unspecified) | n | n | n | n | 111.7 | n | 108.4 | 65.5
Cc1cc(Cl)ccc1OCCCC(=O)N/N=C/c1cccc([N+](=O)[O-])c1 | n | n | n | n | n | n | x | x
Cc1cc(=O)[nH]c(SCC(=O)N2CCCC(C)C2)n1 (stereo unspecified) | n | n | n | n | n | n | x | x
